Experimental findings from PubChem BioAssay (EPA / NIEHS) are described below.

SMILES strings stand for the structures. Results filed as inconclusive are left out. Activity calls are given as the source filed them. How the source made its calls, unless noted: active means hit-call score of the fitted dose curve at least 0.9, where 1 is the maximum; inconclusive means response in the unintended direction; inactive means score below 0.9.

A short description of experiment [1]: Tanguay_ZF_120hpf_OTIC_legacy: (Legacy) Oregon State University Tanguay Lab 120 Hour Post-fertilization zebrafish Assay for Otic Vesicle Malformation (AID 2283639). An outline of the steps: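 Otic vesicle malformation is read as a yes/no morphology call at 120 hpf. Exposure is static at 28C with 0.64% (vol/vol) DMSO; embryos that die are excluded from non-mortality endpoints.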

The nature of experiment [2]: Tanguay_ZF_120hpf_PE_legacy: (Legacy) Oregon State University Tanguay Lab 120 Hour Post-fertilization zebrafish Assay for Pericardial Edema (AID 2283640).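 On AC50: potency for increased incidence of pericardial edema versus DMSO baseline.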 The gist of the method: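 Tropical 5D wild-type zebrafish embryos were statically exposed until 120 hpf at 28C, with 0.64% DMSO final. Pericardial edema was scored by brightfield as present or absent; endpoints were not scored in dead embryos.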

The nature of experiment [3]: Tanguay_ZF_120hpf_BRAI_legacy: (Legacy) Oregon State University Tanguay Lab 120 Hour Post-fertilization zebrafish Assay for Brain Malformation (AID 2283641). The gist of the method: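 Tropical 5D wild-type zebrafish embryos exposed statically until 120 hpf at 28C, 0.64% DMSO final, sealed and dark. Brain malformation scored present/absent by brightfield at 120 hpf; dead embryos excluded. Trimethyltin chloride 5uM positive control.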

Experiment [4] can be described thus: Tanguay_ZF_120hpf_SOMI_legacy: (Legacy) Oregon State University Tanguay Lab 120 Hour Post-fertilization zebrafish Assay for Somite Malformation (AID 2283647). The gist of the method:
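Dechorionated Tropical 5D wild-type zebrafish embryos, one per well from 6 hpf, statically exposed at 28C to 120 hpf in 0.64% DMSO; somite malformation scored present/absent by brightfield; trimethyltin 5 uM positive control; dead embryos not scored.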

Experiment [5] in a line: Tanguay_ZF_120hpf_PFIN_legacy: (Legacy) Oregon State University Tanguay Lab 120 Hour Post-fertilization zebrafish Assay for Pectoral Fin Malformation (AID 2283648).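 Further: each larva judged yes or no for fin defect by brightfield with dead larvae skipped.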 The gist of the method:
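Tropical 5D wild-type embryos, dechorionated with pronase at 4 hpf, were placed singly in wells at 6 hpf and statically exposed until 120 hpf at 28C, sealed and dark, with 0.64% (vol/vol) final DMSO; pectoral fin malformation scored present/absent.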

The nature of experiment [6]: Tanguay_ZF_120hpf_CFIN_legacy: (Legacy) Oregon State University Tanguay Lab 120 Hour Post-fertilization zebrafish Assay for Caudal Fin Malformation (AID 2283649). The gist of the method:
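Dechorionated Tropical 5D wild-type embryos, one per well from 6 hpf, static exposure to 120 hpf at 28C in 0.64% DMSO. Caudal fin malformation scored by brightfield as present/absent; not scored in dead embryos.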

Experiment [7] is described as follows: Tanguay_ZF_120hpf_PIG_legacy: (Legacy) Oregon State University Tanguay Lab 120 Hour Post-fertilization zebrafish Assay for Pigmentation Malformation (AID 2283650). The gist of the method: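 Tropical 5D wild-type zebrafish embryos, dechorionated with pronase at 4 hpf, were exposed singly from 6 hpf to 120 hpf statically at 28C in sealed, dark plates with 0.64% DMSO; pigmentation scored present/absent by brightfield microscopy, fitted against DMSO.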

A short description of experiment [8]: Tanguay_ZF_120hpf_JAW_legacy: (Legacy) Oregon State University Tanguay Lab 120 Hour Post-fertilization zebrafish Assay for Jaw Malformation (AID 2283638). The gist of the method: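 Dechorionated Tropical 5D wild-type zebrafish embryos, one per well, exposed statically from 6 hpf to 120 hpf at 28C in 0.64% DMSO. Jaw malformation was scored by brightfield microscopy as present or absent. It was not scored in dead embryos.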

The nature of experiment [9]: Tanguay_ZF_120hpf_CIRC_legacy: (Legacy) Oregon State University Tanguay Lab 120 Hour Post-fertilization zebrafish Assay for Circulatory Malformation (AID 2283651). The gist of the method:
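Using wild-type Tropical 5D zebrafish, we exposed dechorionated embryos from 6 to 120 hpf in embryo medium with 0.64% DMSO. Circulatory defects were scored as present or absent; 5uM trimethyltin chloride served as positive control.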

Read-out in experiment [10]: kallikrein-3 (KLK3), KLK3 (gene 354)
The experiment can be described thus: LTEA_HepaRG_KLK3: Life Technologies and Expression Analysis (LTEA) Assay for kallikrein-3 (KLK3) using HepaRG (AID 2283652; active means hit-call score of the fitted dose curve at least 0.9, where 1 is the maximum; inactive means score below 0.9). The settings on record: mRNA level, 48 h; actives raise or lower the signal. As for the experimental part: LTEA_HepaRG is a cell based, multiplexed-readout assay that uses HepaRG, a human liver cell line, with measurements taken at 48 hours after chemical dosing on a 96-well plate.LTEA_HepaRG_KLK3 is one of 102 assay component(s) measured in the LTEA HepaRG cell culture assay. It is a marker of Cellular remodeling.Data from the assay component LTEA_HepaRG_KLK3 was analyzed into 1 endpoint. This assay endpoint, LTEA_HepaRG_KLK3, was analyzed with bidirectional fitting relative to DMSO as the negative control and baseline of activity. Using a type of inducible reporter, measures of mRNA induction for gain or loss-of-signal activity can be used to understand regulation of transcription factor activity. To generalize the intended target to other relatable targets, this assay endpoint is annotated to the protease intended target family, where the subfamily is Cellular remodeling.
A total of 1060 chemcials from the ToxCast library were tested in eight-point concentration-response experiments. Cell culture and cytotoxicity assays were conducted at Thermo Fisher Scientific's Custom Services facility (Madison, WI). A single lot of human HepaRG cells (Thermo Fisher Scientific, Frederick, MD) was used for the cell culture experiments. 96-well format collagen type I coated plates of human HepaRG cells were prepared using established methods. Briefly, cryopreserved HepaRG cells were thawed, plated at a density of approximately 100,000 cells/well in HepaRG Thaw, Plate, and General Purpose media (HPRG770, Thermo Fisher Scientific), and incubated for 48 hours. […] Fluidigm's 96.96 Dynamic ArrayTM (Fluidigm, Amsterdam, the Netherlands) technology was used for gene expression analyses by quantitative reverse transcription polymerase chain reaction (qRT-PCR, performed by Quintiles/Expression Analysis, Durham, NC)89. […]

In the case of `Cc1ccc(N=CN(C)C=Nc2ccc(C)cc2C)c(C)c1`, the outcome in experiment [1], in experiment [2], in [3], in experiment [4], in [5] and in experiment [6] was inactive. Also, the result in experiment [7] was inactive.
For `CC(C)Nc1nc(Cl)nc(NC(C)C)n1`, the compound was classed as inactive in experiment [8], in [1], in experiment [2], in experiment [3], in experiment [4] and in [5]. Besides, the outcome in experiment [6] and in experiment [9] was inactive.
The AC50 is the concentration at which the activity in the assay is half-maximal. Turning to `COC(=O)NC(=S)Nc1ccccc1NC(=S)NC(=O)OC`, the call in experiment [1], in experiment [4], in experiment [5], in [6] and in experiment [7] was inactive. For the same compound, the AC50 in [2] was 52.6 µM (active).
For the compound `COP(=O)(OC)O/C(C)=C/C(=O)N(C)C`, the outcome in experiment [1], in experiment [2], in experiment [3], in [4], in [5] and in experiment [6] was inactive. For the same compound, the result in [7] and in experiment [9] was inactive.
On to `O=P(O)(O)CCCl`, for which the call in experiment [1], in experiment [2], in experiment [3], in experiment [4], in [5] and in experiment [6] was inactive. The outcome in [7] and in experiment [9] was inactive.
Consider `Nc1c(Cl)c(F)nc(OCC(=O)O)c1Cl`, for which the compound was called inactive in experiment [1], in [2], in experiment [4], in [6], in [7] and in experiment [9].
On to `CN=C=S`, for which the result in experiment [1], in experiment [2], in [3], in experiment [5], in experiment [6] and in [7] was inactive. Further, in experiment [9], the outcome was inactive.
`Cn1c(-c2ccccc2)cc(-c2ccccc2)[n+]1C`: the call in experiment [1], in experiment [2], in [3], in experiment [4], in experiment [5] and in experiment [6] was inactive. Moreover, the call in experiment [7] and in experiment [9] was inactive.
On to `CCOC(=O)C(C)OC(=O)c1cc(Oc2ccc(C(F)(F)F)cc2Cl)ccc1[N+](=O)[O-]` (stereo unspecified), for which the compound was called inactive in [1], in experiment [2], in experiment [3], in [4], in [5] and in experiment [6]. Also, in [9], the compound was classed as inactive.
For `CCC(C)n1c(=O)[nH]c(C)c(Br)c1=O` (stereo unspecified), the compound was called inactive in experiment [1], in experiment [2], in experiment [3], in experiment [4], in [5] and in experiment [6]. The result in [7], in experiment [9] and in experiment [10] was inactive.
Regarding `N#Cc1c[nH]cc1-c1cccc2c1OC(F)(F)O2`, the result in experiment [2], in experiment [3], in experiment [4], in experiment [5], in experiment [6] and in experiment [7] was inactive. Also, the call in [9] was inactive.
`N#CN=C1SCCN1Cc1ccc(Cl)nc1`: the outcome in experiment [1], in experiment [2], in experiment [3], in experiment [4], in experiment [5] and in experiment [6] was inactive. Further, the compound was called inactive in [7] and in [9].
Turning to `CC1(C)CCC(=Cc2ccc(Cl)cc2)C1(O)Cn1cncn1` (stereo unspecified), the result in experiment [1], in [2], in experiment [3], in experiment [5], in experiment [6] and in experiment [9] was inactive.
`CC1(C)C(C(=O)OC(C#N)c2cccc(Oc3ccccc3)c2)C1(C)C` (stereo unspecified): the call in experiment [1], in experiment [2], in experiment [3], in [4], in experiment [5] and in experiment [6] was inactive. The call in experiment [7] and in [9] was inactive.
For the compound `C=C(C)CN(CC)c1c([N+](=O)[O-])cc(C(F)(F)F)cc1[N+](=O)[O-]`, the outcome in experiment [1], in experiment [2], in experiment [3], in experiment [4], in experiment [5] and in [7] was inactive. For the same compound, in [9], the result was inactive.
For the compound `CCCCC(O)(Cn1cncn1)c1ccc(Cl)cc1Cl` (stereo unspecified), the call in [1], in [2], in experiment [4], in experiment [5], in [7] and in experiment [9] was inactive.
`COC(=O)N(C(=O)N1CO[C@@]2(C(=O)OC)Cc3cc(Cl)ccc3C2=N1)c1ccc(OC(F)(F)F)cc1`: the compound was called inactive in experiment [1], in experiment [2], in experiment [3], in experiment [4], in experiment [5] and in experiment [6]. For the same compound, the compound was classed as inactive in experiment [7] and in experiment [9].
Take `OC(c1ccc(Cl)cc1)(c1ccc(Cl)cc1)C(Cl)(Cl)Cl`: the result in experiment [1], in experiment [2], in experiment [3], in [5], in experiment [6] and in [7] was inactive. Besides, the result in [9] was inactive.
